A short description of assay [1]: qHTS RealTime-Glo MT Cell Viability Assay in HepG2 cells - 8 hour (AID 1224873). Note: nearly all actives have a fitted effect of over 55% in size. To be noted: RealTime-Glo luminescence; series mostly up to 76.8 µM. In short, it runs like this: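 HepG2 cells mixed with RealTime-Glo MT reagents (NanoLuc plus cell-permeant prosubstrate) were seeded at 600 cells/well, incubated 5 h at 37 C/5% CO2, then pinned with compounds in DMSO; nonlytic luminescence tracked viability during 40 h treatment.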

Assay [2] in a line: qHTS RealTime-Glo MT Cell Viability Assay in HEK293 cells - 40 hour (AID 1224874). Note: nearly all actives have a fitted effect of over 50% in size. Note: potency is the fitted concentration of half-maximal effect. To be noted: RealTime-Glo luminescence; max response: active compounds read low. In short, it runs like this:
(§1)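 Luminescence, which tracks viable cell number through reduction of the prosubstrate to a NanoLuc substrate, was read over continuous 37 C culture. Cells (600/well) were premixed with reagent and rested 5 h before 23 nL of compound in DMSO was pinned.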
In general terms: Quantitative high-throughput screening tests each substance at several concentrations.

Assay [3] can be described thus: A CellTox Green Cytotoxicity Assay to monitor cytotoxicity in HEK293 cells - 24 hour (AID 1224875). Note: nearly all actives have a fitted effect of over 45% in size. To be noted: CellTox Green fluorescence; series mostly up to 76.8 µM. In short, it runs like this: (§2)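 Fluorescence from a DNA-binding dye excluded by viable cells was measured repeatedly in the same HEK293 wells (600 cells/well) during continuous compound exposure at 37 C. Each assay gives one read point: 0, 8, 16, 24, 32 or 40 h.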

Assay [4] can be described thus: A CellTox Green Cytotoxicity Assay to monitor cytotoxicity in HepG2 cells - 16 hour (AID 1224876). Note: nearly all actives have a fitted effect of over 45% in size. Note: potency is the fitted concentration of half-maximal effect. The conditions noted are these: CellTox Green fluorescence; series mostly up to 76.8 µM. In short, it runs like this: (§3)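 Real-time cytotoxicity: fluorescence of a cell-impermeant cyanine dye binding DNA of dead HepG2 cells, measured repeatedly (0–40 h) during compound exposure at 37 C. Cells seeded 600/well with reagent, dosed after 5 h.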

The nature of assay [5]: qHTS RealTime-Glo MT Cell Viability Assay in HepG2 cells - 32 hour (AID 1224877). Note: nearly all actives have a fitted effect of over 55% in size. To be noted: RealTime-Glo luminescence; series mostly up to 76.8 µM. In short, it runs like this: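 Compound treatment began 5 h after plating HepG2 cells (600/well) with NanoLuc luciferase and prosubstrate. Plates stayed at 37 C for 40 h; luminescence was captured at six time points, 0 h through 40 h.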

A short description of assay [6]: A CellTox Green Cytotoxicity Assay to monitor cytotoxicity in HepG2 cells - 24 hour (AID 1224878). Note: nearly all actives have a fitted effect of over 45% in size. Note: potency is the fitted concentration of half-maximal effect. The conditions noted are these: CellTox Green fluorescence; series mostly up to 76.8 µM. In short, it runs like this: as §3
The nature of assay [7]: A CellTox Green Cytotoxicity Assay to monitor cytotoxicity in HepG2 cells - 40 hour (AID 1224879). Note: nearly all actives have a fitted effect of over 40% in size. Note: potency is the fitted concentration of half-maximal effect. To be noted: CellTox Green fluorescence; series mostly up to 76.8 µM. In short, it runs like this: as §3
A short description of assay [8]: A CellTox Green Cytotoxicity Assay to monitor cytotoxicity in HEK293 cells - 32 hour (AID 1224881). Note: nearly all actives have a fitted effect of over 40% in size. To be noted: CellTox Green fluorescence; series mostly up to 76.8 µM. In short, it runs like this:
as §2

Assay [9] can be described thus: qHTS RealTime-Glo MT Cell Viability Assay in HEK293 cells - 16 hour (AID 1224872). Note: top concentration of the series differs between compounds; nearly all actives have a fitted effect of over 50% in size. To be noted: RealTime-Glo luminescence; series mostly up to 76.8 µM. In short, it runs like this:
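Quantitative high-throughput screen of the Tox21 10K library in HEK293: cells and RealTime-Glo reagents plated together, compound added at 5 h, luminescence monitored through 40 h at 37 C.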

The nature of assay [10]: qHTS RealTime-Glo MT Cell Viability Assay in HEK293 cells - 0 hour (AID 1224880). Note: top concentration of the series differs between compounds; nearly all actives have a fitted effect of over 45% in size. The conditions noted are these: RealTime-Glo luminescence; series mostly up to 76.8 µM. The procedure, abridged: as §1

SMILES strings stand for the structures. Inconclusive results are not listed. Values without a mark were called inactive. Active and inactive are the calls of the source. Calls come from the whole dose curve; as a rule, active = well fitted curve in the direction sought with a large enough effect in the repeat runs; inconclusive = weak or mixed curves; inactive = no such curve, though single readings can be large; an effect the other way counts as inactive or inconclusive.
% is set by controls: 0 for no effect and ±100 for the full control effect.

As for `CC1=C(C(=O)Nc2ccccc2)S(=O)(=O)CCO1`, the Potency entry in assay [1], in assay [3], in assay [4], in assay [5], in [6] and in [7] was “inactive” each time. Moreover, the Potency result in [8] was “inactive”. In addition, in assay [2], the Potency is 43.6 µM (active).
On to `CCOP(=S)(OCC)Oc1nc(Cl)n(C(C)C)n1`, for which the Potency result in [9], in assay [3], in assay [4], in [5], in assay [7] and in [8] was “inactive” each time. Further, the max response in assay [2] was 3.99%. For the same compound, in assay [10], the call was inactive.
Regarding `CNC(=O)O/N=C(\C)SC`, the Potency entry in [9], in assay [3], in [5], in [6], in [7] and in [8] was “inactive” throughout. Further, the max response in [2] was 14.5%. For the same compound, the Potency in [4] was 0.219 µM (active). Also, the compound was classed as inactive in assay [10].
For the compound `CNNC`, the Potency result in assay [1], in assay [3], in assay [4], in [5], in assay [6] and in assay [7] was “inactive” each time. The Potency result in assay [8] is “inactive”. The max response in assay [2] was -7.62%. The outcome in [10] was inactive.
Consider `O=C(O)c1cccc(Cl)c1`, for which the Potency result in assay [1], in [3], in assay [4], in assay [5], in assay [6] and in assay [7] was “inactive” each time. For the same compound, in assay [8], the Potency result is “inactive”. Further, the max response in [2] was 4.06%. In assay [10], the compound was called inactive.
As for `ClCC(Cl)Cl`, the Potency entry in [9], in [3], in [4], in [5], in assay [6] and in assay [7] was “inactive” in each case. Moreover, in [8], the Potency entry was “inactive”. Besides, the max response in assay [2] was -2.64%. The result in assay [10] was inactive.
As to `CCOP(=O)(N=C1SCCS1)OCC`, the Potency result in assay [1], in [3], in [4], in assay [5], in assay [6] and in [7] was “inactive” throughout. Besides, the Potency result in [8] is “inactive”. Besides, the max response in assay [2] was 21.4%. Further, the compound was called inactive in assay [10].
As for `CNC(=O)Oc1cccc(C(C)C)c1`, the Potency result in assay [1], in assay [3], in assay [4], in [5], in assay [6] and in assay [7] was “inactive” in each case. Moreover, the Potency result in [8] was “inactive”. In [2], the max response was -3.66%. For the same compound, the call in assay [10] was inactive.
Turning to `Fc1cc(Br)ccc1CBr`, the Potency result in [1], in [3], in assay [4], in [5], in assay [6] and in assay [7] was “inactive” each time. The Potency result in assay [8] was “inactive”. For the same compound, the max response in assay [2] was -0.0441%. The call in [10] was inactive.
Take `CCCCc1ccc(O)cc1`: the Potency entry in assay [1], in assay [3], in assay [5] and in [8] was “inactive” throughout. Further, the Potency in assay [2] was 15.5 µM (active); in [4] it was 21.8 µM (active); in assay [6] it was 21.8 µM (active); in assay [7] it was 21.8 µM (active). Moreover, in assay [10], the outcome was inactive.
`CC1(C)C(=O)NC(=O)NC1=O`: the Potency result in assay [9], in assay [4], in assay [5], in [6] and in assay [7] was “inactive” throughout. Besides, the max response in assay [2] is -10.9%. Moreover, in assay [10], the result was inactive.
In the case of `Nc1cnn(-c2ccccc2)c(=O)c1Cl`, the Potency result in assay [1], in assay [3], in [4], in [5], in [6] and in assay [7] was “inactive” each time. Besides, the Potency result in [8] is “inactive”. For the same compound, the max response in assay [2] was 20.5%. The compound was classed as inactive in assay [10].
On to `NC(=O)c1cc([N+](=O)[O-])cc([N+](=O)[O-])c1`, for which the Potency entry in assay [9], in [3], in assay [4], in assay [5], in assay [7] and in assay [8] was “inactive” each time. The max response in assay [2] was 4.2%. The result in assay [10] was inactive.
Regarding `COP(=S)(OC)Oc1c(Cl)cc(C)cc1Cl`, the Potency result in assay [1], in assay [3], in assay [4], in assay [5], in assay [6] and in [7] was “inactive” throughout. Also, the Potency entry in assay [8] was “inactive”. In assay [2], the max response is 0.348%. The outcome in [10] was inactive.
`Nc1ccccc1Cl`: the Potency entry in assay [1], in assay [3], in assay [4], in assay [5], in [6] and in assay [7] was “inactive” throughout. Besides, the Potency entry in assay [8] is “inactive”. For the same compound, in assay [2], the max response is 15.7%. For the same compound, in [10], the compound was called inactive.
